Screens (PubChem)
D2 ag-1 = activates the human D2 dopamine receptor; DiscoveRx PathHunter D2 beta-arrestin, luminescence, 90 min; 100% = 57 uM dopamine signal; activation, % (no concentration beside the values); hit rate 0.084% among 360,000; AID 624465; in the data active means activation above about 40%; inconclusive means between about 15% and that limit
Target sequence (P14416 whole entry, looked up): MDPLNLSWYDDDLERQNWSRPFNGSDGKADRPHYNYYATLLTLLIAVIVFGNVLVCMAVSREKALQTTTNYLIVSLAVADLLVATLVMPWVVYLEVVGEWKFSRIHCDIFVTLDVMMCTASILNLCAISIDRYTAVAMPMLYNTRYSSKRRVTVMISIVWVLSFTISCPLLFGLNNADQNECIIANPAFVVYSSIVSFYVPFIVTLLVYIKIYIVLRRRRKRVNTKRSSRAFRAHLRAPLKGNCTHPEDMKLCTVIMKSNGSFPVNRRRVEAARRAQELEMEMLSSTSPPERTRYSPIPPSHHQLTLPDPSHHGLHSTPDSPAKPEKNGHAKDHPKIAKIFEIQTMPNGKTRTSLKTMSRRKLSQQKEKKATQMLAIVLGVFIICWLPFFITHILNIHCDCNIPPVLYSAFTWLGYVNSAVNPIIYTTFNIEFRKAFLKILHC
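Agonist mode: compounds alone added to overnight-plated D2 PathHunter cells for 90 min at 37 C, with 57 uM final dopamine (EC100) defining full response. Beta-arrestin recruitment detected by chemiluminescent reagent, read after 1 h at ambient temperature.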
D2 PAM-1 = D2 dopamine receptor (human) potentiation; P14416; HEK293 T-REx D2, calcium flux, EC20 dopamine potentiation; potentiation, % at 10 µM; hit rate 0.34% among 340,000; AID 485347;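 active means potentiation over 3 SD above the plate norm, cut at about 30% in these data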
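Cells plated with tetracycline inducer and held overnight at 30 C; calcium dye loaded 30–90 min at room temperature; baseline taken, compound added and read 180 s; EC20 dopamine then added and read 180 s.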
D2 PAM-2 = human D2 receptor positive allosteric modulation; DiscoveRx D2 beta-arrestin cells, luminescence, 90 min; 100% = 57 uM dopamine signal; potentiation, % (concentration not given with the values); hit rate 0.23% among 360,000; AID 624464; in the data active means potentiation above about 50%; inconclusive means mostly about 30% to 49%
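PathHunter D2 cells, attached overnight at 37 deg C, received compound in DMSO plus dopamine at EC20 (50 nM final) for 90 min at 37 deg C. Beta-arrestin recruitment was read as luminescence after 1 h with detection reagent at ambient temperature.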
D2 ag-2 = agonists of human D2 dopamine receptor. P14416. HEK293 T-REx D2 cells, calcium flux agonist mode. activation, % at 2 µM. hit rate 0.53% among 340,000. AID 485358;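 active means activation over 3 SD above normal in the single-dose calcium agonist read, cut at about 30% in these data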
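Tetracycline-induced HEK293 Trex cells with D2 receptor force-coupled to calcium signaling, plated overnight at 30 C and loaded with no-wash calcium dye. Calcium flux read kinetically for 180 s after compound addition; responses flag agonists.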
D2 antagonist = antagonizes the human D2 dopamine receptor; P14416; HEK293 TREx D2 cells, calcium flux, dopamine EC80; hit rate 2% among 340,000; inhibition, % at 10 µM; in the data active means inhibition above about 30%; inactive means below that, where a call was filed
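Tetracycline-induced HEK293 TREx cells expressing D2 receptor forced-coupled to calcium signalling, loaded with no-wash calcium dye. Compounds added and calcium flux read 180 s, then dopamine added at EC80 and read a further 180 s.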
Of the large screens only hits and unclear results are named; the others gave an inactive call. An excerpt weighted towards active compounds, which were near 2.4% of everything screened.

Cc1cc(=O)oc2ccc(OCC(=O)NCc3ccco3)cc12	none
COc1ccccc1N(C)S(=O)(=O)c1ccc(Cl)c(C(=O)NC2=NCCS2)c1	none
O=C(O)c1cccc(N/N=C/c2sc(N3CCOCC3)nc2-c2ccccc2)c1	D2 PAM-2 112
Cc1c(Cl)cccc1NC(=S)NC1CCN(Cc2ccccc2)CC1	D2 antagonist 85.3
O=C(CSc1ccc(-c2ccccc2)nn1)Nc1ccc2c(c1)OCCO2	D2 antagonist 32
COc1ccc(Cl)cc1NC(=O)CN(C)C(=O)c1ccc(OCc2ccccc2)c(OC)c1	D2 antagonist 37
COCCNC(=O)Cn1c(=O)c2cccn2c2ccc(F)cc21	none (no result: D2 ag-1, D2 PAM-2, D2 antagonist)
Cc1ccc(C2CC(=O)N(Cc3ccccc3)c3c2c(C)nn3-c2nc(C)cc(C)n2)cc1 (stereo unspecified)	none (no result: D2 ag-1, D2 PAM-2, D2 ag-2, D2 antagonist)
O=C(Cn1cc(/C=N/O)c2ccccc21)N1CCOCC1	D2 antagonist 39
O=C(NCCN1CCc2ccccc2C1)C1CC(=O)N(C2CCCC2)C1 (stereo unspecified)	D2 antagonist 33
COC(=O)c1ccc2c(=O)n(CCc3ccc(S(N)(=O)=O)cc3)c(SCC(=O)C(C)(C)C)nc2c1	none (no result: D2 ag-1, D2 PAM-2, D2 antagonist)
Cc1ccc(CNC(=O)C(C)OC(=O)c2ccco2)cc1 (stereo unspecified)	none
CCn1cc(/C=C(\NC(=O)c2ccc(OC)c(OC)c2)C(=O)NCCCn2ccnc2)c2ccccc21	none (no result: D2 ag-1, D2 PAM-2, D2 antagonist)
CC(=NNC(=S)N1CC2CCC(CC2)C1)c1cnccn1	D2 ag-1 inconclusive, D2 PAM-2 97 (no result: D2 PAM-1, D2 ag-2, D2 antagonist)
Cc1cc(C)c(S(=O)(=O)N2CCCC2=O)c(C)c1N(C)S(C)(=O)=O	D2 antagonist 37.8
Cc1ccc(CNC(=O)c2c(-c3cccc(Br)c3)noc2C)o1	none (no result: D2 ag-1, D2 PAM-2, D2 antagonist)
CCOC(=O)c1cccc(NC(=O)N2Cc3ccccc3Oc3ncccc32)c1	none (no result: D2 ag-1, D2 PAM-2, D2 antagonist)
O=C1c2ccccc2C(O)N1Cc1cccs1 (stereo unspecified)	D2 antagonist 47
CC1=C(C(=O)Nc2ccccc2)C(c2cccnc2)n2nc(SCc3ccccc3Cl)nc2N1 (stereo unspecified)	none (no result: D2 ag-1, D2 PAM-2, D2 antagonist)
CCC(C)NC(=O)CSc1nc2cc3c(cc2c(=O)n1CCCC(=O)NCCc1ccc(OC)c(OC)c1)OCO3 (stereo unspecified)	none (no result: D2 ag-1, D2 PAM-2, D2 antagonist)
CCn1nc(C)c2c(-c3ccccc3)cc(=O)n(C(C)C(=O)Nc3ccc(OC)c(OC)c3)c21 (stereo unspecified)	none (no result: D2 ag-1, D2 PAM-2, D2 antagonist)
O=c1cc(N2CCCCC2)c(-c2ccccc2)nn1Cc1c(Cl)cccc1Cl	D2 antagonist 32
COc1cc(OC)cc(C(=O)N/N=C/c2ccc(OC)c(COc3ccc(F)cc3)c2)c1	D2 antagonist 34.2
COc1ccc(F)cc1C(=O)C1CCCN(Cc2ccc(Oc3ncccn3)cc2)C1 (stereo unspecified)	D2 antagonist 48.9
COC(=O)c1[nH]c2cccc(OC)c2c1NC(=O)CCN1CCN(c2ccccc2F)CC1	D2 ag-2 44, D2 antagonist 74 (no result: D2 ag-1, D2 PAM-2)
COc1ccc(CCNC(=O)COC(=O)C2CC2)cc1	D2 antagonist 31
O=C(Cn1nc([N+](=O)[O-])nc1Br)NC(c1ccccc1)c1ccccc1	D2 PAM-2 58.0
CN(CC(=O)Nc1cccc(F)c1)CC(=O)Nc1cccc(S(=O)(=O)N2CCCCCC2)c1	none
Cn1nnc2c(N3CCN(c4ccccc4Cl)CC3)ncnc21	none (no result: D2 ag-1, D2 PAM-2, D2 antagonist)
Cc1ccccc1OCC(O)CN1CCCCC1 (stereo unspecified)	none
O=C(O)c1cc2c(s1)-c1ccccc1OC2	none
O=C(O)c1ccc2c(c1)OCCOCCOCCOCCOCCO2	none
Cc1cc(Br)cc2c1N(Cc1ccccc1OC(C)C)C(=O)C2=O	none (no result: D2 ag-1, D2 PAM-2, D2 antagonist)
CCOc1ccccc1CNC(=O)CN1C(=O)CCn2nc(-c3cn(C)c4ccccc34)cc21	none (no result: D2 ag-1, D2 PAM-2, D2 ag-2, D2 antagonist)
O=C(C1CCN(S(=O)(=O)c2ccccc2)CC1)N1CCN(c2ccccc2F)CC1	D2 antagonist 32.1
C=CCN1C(=O)/C(=C/C=C2/N(CC)c3ccc(S(=O)(=O)N(C)C)cc3N2CC)SC1=S	D2 ag-2 52
OC(CNCC1CCCCC1)COc1ccccc1 (stereo unspecified)	D2 antagonist 46.5
CCCC12CN3CC(C)(CN(C1)C3c1ccc(OCc3ccccc3)cc1)C2=O (stereo unspecified)	none (no result: D2 ag-1, D2 PAM-2, D2 antagonist)
COc1ccc(N(CC(=O)Nc2ccc3c(c2)OCO3)S(=O)(=O)c2ccc(C)cc2)cc1OC	D2 antagonist 54
CCOc1ccc(C(=O)NCc2ccncc2)cc1OCC	D2 antagonist 34
Cc1ccc(S(=O)(=O)N(C)C)cc1NC(=O)CSc1nc2ccccc2[nH]1	D2 antagonist 31
CN1C(=O)/C(=C/c2cc(C(C)(C)C)c(O)c(C(C)(C)C)c2)NC1=S	D2 ag-1 inconclusive, D2 PAM-2 52.1
